Screening results: PubChem, Johns Hopkins Ion Channel Center
Hits are enriched below; roughly 1.6% of the tested compounds scored in any of these assays.
KCNQ2 block – rat KCNQ2 potassium channel inhibitors, primary screen, cell-based, CHO-K1, FluxOR thallium flux, B-score; Potassium voltage-gated channel subfamily KQT member 2 (Rattus norvegicus), O88943; 20 min; active compounds read low; B-score at 10 µM; actives 1.1% (n = 310,000); AID 2156, 2009;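 active means fluorescence ratio B-score at most minus 3 library SDs, with starting brightness B-score within 2 library SDs, cut at about -5.5 in these data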
Target sequence (O88943 whole entry, looked up): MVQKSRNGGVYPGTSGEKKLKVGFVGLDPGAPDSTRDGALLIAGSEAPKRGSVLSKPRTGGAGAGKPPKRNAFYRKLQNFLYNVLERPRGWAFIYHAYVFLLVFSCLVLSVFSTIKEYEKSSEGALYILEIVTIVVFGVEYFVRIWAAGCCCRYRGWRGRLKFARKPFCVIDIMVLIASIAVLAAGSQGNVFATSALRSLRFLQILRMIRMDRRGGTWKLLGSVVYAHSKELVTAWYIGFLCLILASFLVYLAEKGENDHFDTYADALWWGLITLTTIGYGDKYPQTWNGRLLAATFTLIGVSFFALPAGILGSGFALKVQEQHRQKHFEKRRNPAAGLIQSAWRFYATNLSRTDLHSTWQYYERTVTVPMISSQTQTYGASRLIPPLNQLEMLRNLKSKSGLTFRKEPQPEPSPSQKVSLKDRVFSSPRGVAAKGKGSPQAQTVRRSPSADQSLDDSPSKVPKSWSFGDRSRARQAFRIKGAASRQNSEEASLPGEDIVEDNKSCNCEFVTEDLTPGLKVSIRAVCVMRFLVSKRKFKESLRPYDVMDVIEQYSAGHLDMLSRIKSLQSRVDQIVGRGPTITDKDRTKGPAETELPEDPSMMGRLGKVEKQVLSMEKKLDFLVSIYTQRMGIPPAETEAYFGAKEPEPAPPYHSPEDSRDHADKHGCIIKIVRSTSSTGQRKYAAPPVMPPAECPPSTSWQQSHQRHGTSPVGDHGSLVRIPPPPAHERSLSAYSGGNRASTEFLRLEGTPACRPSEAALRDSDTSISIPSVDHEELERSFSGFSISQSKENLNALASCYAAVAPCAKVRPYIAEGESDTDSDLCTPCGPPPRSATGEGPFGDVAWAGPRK
KCNQ2 pot – potentiators of rat KCNQ2 potassium channel. actives 0.54% (n = 310,000). CHO-K1 KCNQ2, FluxOR thallium flux fluorescence; active compounds read high. B-score at 10 µM;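 active means fluorescence ratio B-score at least 3 SD of library B-scores, with initial fluorescence B-score within 3 of them, cut at about 5.3 in these data; same plate scores as AID 2156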;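 further: B-score of peak minus minimum over baseline fluorescence ratio after K+ and Tl+ stimulus; positive B-score means potentiation of KCNQ2 with more thallium influx and brighter signal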
An asterisk follows results filed as active; i = inactive; . = no result given.

SMILES	KCNQ2 block	KCNQ2 pot
O=C(COc1ccccc1)Nc1nnc(-c2ccc3c(c2)CCCC3)o1	i	.
COc1ccc2ccc3c(c2c1)N=CC1(O3)N(C)c2ccccc2C1(C)C (configuration not stated)	-8.2*	-8.2
O=C(Nc1ccc2[nH]ccc2c1)c1ccccc1	i	2
CCN(CC)S(=O)(=O)c1cccc(C(=O)OCC(=O)NCc2ccccc2OC)c1	-6.5*	-6.5
O=C(Nc1cc(Cl)cc(Cl)c1)C(c1ccccc1)N1CCCCC1 (configuration not stated)	-6.4*	-6.4
COc1ccccc1NC(=O)c1ccc2nc(-c3ccccc3)c(-c3ccccc3)nc2c1	-7.1*	-7.1
CCOc1ccccc1Nc1cc(C)c2cccc(C)c2n1	-5.8*	-5.8
Cc1cc(C)nc(NCCCc2ccccc2)n1	i	.
COc1ccc(CN2CCNC(=O)C2CC(=O)N(C)CCc2cnn(C)c2)c(F)c1 (configuration not stated)	i	0.3
Cc1c(Cl)cccc1NC(=O)CCCn1nc([N+](=O)[O-])cc1C	i	0.87
COc1ccc(CCN(C)Cc2nc(-c3cnccn3)no2)cc1OC	i	0.18
Cc1cc(C)nc(SCC(=O)N/N=C/C=C/c2ccccc2)n1	i	.
O=C(COc1ccccc1)NCCSCc1ccccc1Cl	i	.
CC(C)(C)N(NC(=O)OCc1ccccc1)C(=O)c1ccccc1Cl	i	7.7*
CN1CCN(C2=C(Cl)C(=O)N(C3CCCCC3)C2=O)CC1	i	.
CC(=O)Nc1cc2nc(C)n(Cc3ccccc3)c2nc1C	i	.
CN1CCN(c2nc(C(N)=O)cc(-c3ccccc3)n2)CC1	i	0.01
C=CCc1cccc(/C=N/NC(=O)c2ccccc2Br)c1O	i	9.6*
Cc1cc(C(=O)CSc2nc3ccc(Cl)cc3[nH]2)c(C)n1C	-6.3*	-6.3
C#CCNc1ccc([N+](=O)[O-])cc1	i	.
CCOC(=O)c1c(C)n(-c2ccc(C)cc2)c2ccc(OCC(O)CNCC3CCCO3)cc12 (configuration not stated)	-6.3*	-6.3
CCOC(=O)c1c(-c2ccccc2)oc2ccc(OCC)cc12	i	.
Cc1ccc(C(=O)c2ccc([N+](=O)[O-])cc2)cc1	i	.
C/C=C(\C)C(=O)NCCN1C2=NC[C@H](Cc3ccccc3)N2C[C@@H]1Cc1ccc(OC)cc1	i	0.09
Cn1c(=O)[nH]c(=O)c2c1nc([N+](=O)[O-])n2Cc1ccccc1	-6.2*	-6.2
SMILES	KCNQ2 block	KCNQ2 pot
Cc1cccc(C)c1OCc1cc(C(=O)N2CCN(c3ccccc3)CC2C)no1 (configuration not stated)	-7.1*	-7.1
O=C(c1ccc(N2CCN(C3CC(=O)N(c4ccc(F)cc4)C3=O)CC2)cc1)c1cccnc1 (configuration not stated)	i	1.1
COc1cccc2sc3ccc(C#CC4(O)CCCCC4)cc3c(=O)c12	-6.7*	-6.7
COc1ccc(NC(=O)C/C(C)=N/NC(=O)C(=O)NC(C)C)c(OC)c1	i	1.3
CCN(CC)CCn1c(NCc2ccco2)nc2ccccc21	i	0.5
Cc1oc(-c2nc3ccccc3n2C)cc1C(=O)c1ccccc1	-6.6*	-6.6
COc1ccc(C2=NN(C(=O)c3ccco3)C(c3cc4ccccc4nc3Cl)C2)cc1 (configuration not stated)	i	.
Cc1occc1-c1nnc(SCC(=O)Nc2ccccc2-c2ccccc2)n1C	i	0.05
Cc1cccc(C(=O)Oc2ccccc2-c2nnco2)c1	i	.
COc1ccc(C(=O)NNC(=O)COc2ccc(Cl)cc2C)cc1S(=O)(=O)N1CCOCC1	-5.6*	-5.6
Cc1nnc(SCC(=O)Nc2ccc(O)cc2)c2ccccc12	-5.6*	-5.6
CCCn1c(C)cc(C(=O)CSc2nc3ccccc3c(=O)n2Cc2ccco2)c1C	-6*	-6
COc1ccccc1NS(=O)(=O)c1cccc(NC(=O)NCCCl)c1	i	1.1
Cc1c(O)ccc(NS(=O)(=O)c2ccccc2)c1C	i	.
O=C(Nc1cccc(C(F)(F)F)c1)c1cccnc1N1CCN(c2ccccc2)CC1	-7*	-7
CN1CCC(=NNC(=O)c2cn(-c3ccccc3)nc2-c2ccccc2)CC1	i	.
Cc1ccccc1Cn1cc(S(=O)(=O)CC(=O)N2CCCCC2)c2ccccc21	i	1.7
COc1ccc(NC(=O)CSc2ccccc2)cc1S(=O)(=O)N1CCCCC1	i	.
COC(=O)c1ccccc1NC(=O)c1ccc(COc2cccc3ccccc23)o1	-6.5*	-6.5
CCC(Cc1ccccc1)NC(=O)CN1C(=O)CSc2ncccc21 (configuration not stated)	i	.
COC(=O)CN(c1ccc(F)cc1)S(=O)(=O)c1ccccc1	i	0.81
O=C1NC(c2ccccc2)=C(c2ccc3ccccc3n2)C(c2ccccc2)N1 (configuration not stated)	i	.
CCCCCCCCC(=O)O	i	0.64
COc1ccc(C[C@@H]2CN3C(=NC[C@@H]3C)N2C[C@H](C)NC(=O)CCC2CCCCC2)cc1	i	.
C/C(N)=C(/C#N)C(=O)CSc1nc2ccccc2c(=O)n1Cc1ccc(C)cc1	i	.
SMILES	KCNQ2 block	KCNQ2 pot
COc1ccc(-c2noc(C(=O)NCc3ccc(F)cc3)n2)cc1OC	i	0.17
Cc1ccc2c(C)c(C(=O)NCCN3CCOC3=O)oc2c1C	i	5.5*
COc1ccc(OC)c(NC(=O)CN(Cc2ccc(F)cc2)C2CCCCC2)c1	-7.9*	-7.9
Cc1cc(Oc2ccc(-c3ccccc3)cc2)nc(N2CCOCC2)n1	i	.
CC12CCC(=O)N1C(C(=O)O)Cc1c2[nH]c2ccccc12 (configuration not stated)	i	.
CCN(C(=O)CN1c2ccccc2CC1C)c1c(N)n(Cc2ccccc2)c(=O)[nH]c1=O (configuration not stated)	i	0.77
Cc1ccccc1NC1=NC(=S)N(c2ccccc2)C12CCCCC2	i	5.5*
Cn1c2ccccc2c2cc([N+](=O)[O-])ccc21	i	0.82
O=C(C1CC1)N(CCN(Cc1ccccc1)C(=O)C1CC1)Cc1ccccc1	-7.1*	-7.1
CCOc1cc(C(=O)NCC(C)CN(C)C)cc(OCC)c1OCC (configuration not stated)	i	.
O=C(CSc1nnc(-c2ccc(Cl)cc2)n1Cc1ccco1)Nc1ccc2c(c1)OCCO2	i	0.48
CCOC(=O)c1c(-c2ccccc2)csc1NC(=O)CSc1nnc(C)s1	i	.
Cc1ccc(NC(=O)CN2CCC(NC(=O)Cc3ccccc3)CC2)c(C)c1	i	.
CCc1nn(CC(=O)NCCCN(C)Cc2ccccc2)c(=O)c2cc3sc(C)cc3n12	i	0.02
CCCCC1(CO)C(=O)N(c2ccccc2)N(c2ccccc2)C1=O	i	0.29
CCOC(=O)C1CCCN(C(=O)c2cc(-c3ccc(C)cc3)nc3ccccc23)C1 (configuration not stated)	-5.6*	-5.6
